High-throughput results as filed in PubChem BioAssay.
HPGD block – blocks human HPGD enzyme activity; purified HPGD, NADH fluorescence kinetic, PGE2 substrate; Potency, µM, for the others: top-dose activity change, negative = inhibition, actives largely listed as inhibitors; 4.3% of 150,000 active; AID 894; active means well fitted inhibition curve with a large enough effect, not every such curve was filed as active; inconclusive means small, poorly fitted or top-dose-only effect, or another doubt; inactive means no such curve, though single readings can be large or run the other way
Target sequence (P15428 whole entry, looked up): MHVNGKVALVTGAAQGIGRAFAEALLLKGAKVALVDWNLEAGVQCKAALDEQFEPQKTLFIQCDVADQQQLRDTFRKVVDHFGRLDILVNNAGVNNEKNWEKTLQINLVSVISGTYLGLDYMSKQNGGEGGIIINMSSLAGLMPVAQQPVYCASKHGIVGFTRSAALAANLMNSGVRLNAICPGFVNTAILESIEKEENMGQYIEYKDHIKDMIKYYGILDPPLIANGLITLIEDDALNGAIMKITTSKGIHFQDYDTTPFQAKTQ
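20 nM HPGD preincubated 15 min at room temperature with compound in 50 mM Tris-HCl pH 8, 0.01% Tween 20. Started with 1 mM NAD+ and 30 uM prostaglandin E2; NADH fluorescence (360/450 nm) read 5 times over 30-s intervals, last minus first.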
ALDH1A1 block – blocks purified human ALDH1A1 activity; 7.3% of 220,000 active; Potency, µM (highest dose often 75.3 µM), for inactives: at the highest dose activity, negative = inhibition, most hits filed as inhibitors; P00352; Purified ALDH1A1, NADH fluorescence, propionaldehyde substrate; AID 1030; active means well fitted inhibition curve with a large enough effect, not every such curve was filed as active; inconclusive means small, poorly fitted or top-dose-only effect, or another doubt; inactive means no such curve, though single readings can be large or run the other way;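 further: plate controls were no enzyme wells and a reference inhibitor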
JMJD2E inh – JMJD2E (human) inhibition; B2RXH2; JMJD2E catalytic domain, FDH-coupled NADH fluorescence (FDH is formaldehyde dehydrogenase); Potency, µM (highest dose often 57.1 µM), for inactives: at the top dose activity change, negative = inhibition, hits mostly inhibitors; 1.6% of 230,000 active; active means well fitted inhibition curve with a large enough effect, not every such curve was filed as active; inconclusive means small, poorly fitted or top-dose-only effect, or another doubt; inactive means no such curve, though single readings can be large or run the other way;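 further: 0% = wells with enzyme and -100% = buffer wells without enzyme; nearly all actives have a fitted effect of over 50% in size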
Target sequence (B2RXH2 1-337 limits assumed): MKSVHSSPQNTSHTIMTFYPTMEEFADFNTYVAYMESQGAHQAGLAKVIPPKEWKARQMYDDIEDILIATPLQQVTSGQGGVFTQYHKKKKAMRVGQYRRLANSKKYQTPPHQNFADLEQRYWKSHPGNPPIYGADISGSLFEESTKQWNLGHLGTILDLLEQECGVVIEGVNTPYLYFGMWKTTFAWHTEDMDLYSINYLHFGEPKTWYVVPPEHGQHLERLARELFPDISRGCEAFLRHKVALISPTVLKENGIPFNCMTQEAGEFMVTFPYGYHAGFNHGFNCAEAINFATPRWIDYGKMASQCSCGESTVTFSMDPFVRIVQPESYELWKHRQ
Tau fluor cs – counter-screen for tau fibril formation inhibitors; tau K18 P301L Alexa594 fluorescence, heparin fibrillization; Potency, µM (top dose mostly 57.7 µM), for the others: at the top dose activity change, negative = decrease; 0.93% of 280,000 active; further: nearly all actives have a fitted effect of over 55% in size
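Human tau K18 P301L (15 uM unlabeled, 0.24 uM Alexa 594-labeled) in 100 mM sodium acetate pH 7 with 20 uM heparin, 6 hr at 37 C. ThT 30 uM added, 1 hr ambient; Alexa 594 FP and total fluorescence read at 555/632 nm.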
Tau ThT inhib – blocks human tau fibril formation measured by thioflavin T | recombinant tau K18 P301L, heparin-induced fibrillization, ThT fluorescence | Potency, µM (series often up to 57.4 µM), without a hit: at the highest dose activity, negative = inhibition, usual class: inhibitors | 2.1% of 270,000 active | AID 1460; further: nearly all actives have a fitted effect of over 55% in size
Target sequence (P10636 561-689 P618L limits assumed): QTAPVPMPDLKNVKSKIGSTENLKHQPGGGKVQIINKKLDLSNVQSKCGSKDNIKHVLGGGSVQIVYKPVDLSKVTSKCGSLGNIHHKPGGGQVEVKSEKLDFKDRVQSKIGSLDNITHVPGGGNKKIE
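Using a mix of unlabeled (15 uM) and Alexa 594-labeled (0.24 uM) tau K18 P301L, heparin-triggered fibrillization over 6 hr at 37 C was scored by ThT fluorescence.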
Tau FP inhib – blocks human tau fibril formation measured by polarization; AID 1468; P10636; K18 P301L tau heparin fibrillization, Alexa594 FP, 6 h; Potency, µM (top dose mostly 57.7 µM), inactives show at the top dose activity, negative = inhibition, actives largely listed as inhibitors; 0.39% of 280,000 active; further: nearly all actives have a fitted effect of over 55% in size
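Human tau K18 […] P301L fragment, 15 uM unlabeled plus 0.24 uM Alexa 594-labeled tau (final), with compound and 20 uM heparin in 100 mM sodium acetate pH 7; 6 hr at 37 C, then Alexa 594 FP read.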
* = called active by the depositor; [ ] = dose if it differs, or a comment. Hits are enriched below; roughly 9.9% of the tested compounds scored in any of these assays. Unless noted, the call rests on the fitted dose curve; in most records, active means well fitted curve in the direction sought with a large enough effect; inconclusive means small, poorly fitted or top-dose-only effect, or another doubt; inactive means no such curve, though single readings can be large; an effect the other way counts as inactive or inconclusive. Unless noted, on the % scale 0 is the no-effect control and ±100 the full control effect; potency means the concentration at half of the fitted maximal effect.

What do the screens show for `C/C=C/C=N/Nc1nc(-c2ccc([N+](=O)[O-])cc2)cs1`?
HPGD block: -4%; ALDH1A1 block: 7%; JMJD2E inh: -1%; Tau fluor cs: inconclusive; Tau ThT inhib: 3.5µM*; Tau FP inhib: 14%

What do the screens show for `C=CCN1C=CC(=O)CC1`?
JMJD2E inh: 1%; Tau fluor cs: 8%; Tau ThT inhib: 4%; Tau FP inhib: 6%

Results for CN=C(NC#N)NCCSC[C@H]1N=CN=C1C ?
HPGD block: -5%; ALDH1A1 block: 5%[20.9 µM]; JMJD2E inh: 11%[25.5 µM]

Results for COc1cc(/C=C(\C#N)C(=O)Nc2ccc(C)cc2)ccc1OCc1cc(=O)n2nc(C)sc2n1 ?
Tau fluor cs: 4%; Tau ThT inhib: inconclusive; Tau FP inhib: 5%

What do the screens show for `CC1=CS/C(=C(/C#N)C(=O)N2CCCCC2)N1c1ccccc1`?
HPGD block: -9%; ALDH1A1 block: inconclusive; JMJD2E inh: 5%; Tau fluor cs: -7%; Tau ThT inhib: -10%; Tau FP inhib: -3%

What do the screens show for `COCCCNC(=O)CC(C)c1ccccc1` (stereo not given)?
HPGD block: 16µM*; ALDH1A1 block: 21%; JMJD2E inh: 10%; Tau fluor cs: 12%; Tau ThT inhib: 10%; Tau FP inhib: -1%

What do the screens show for `C/C(=N/NC(N)=S)c1ccc(Br)s1`?
ALDH1A1 block: 22µM*; JMJD2E inh: -12%; Tau fluor cs: -14%; Tau ThT inhib: -19%; Tau FP inhib: 3%

What do the screens show for `CCN(CC)S(=O)(=O)c1ccc(N2CCOCC2)c(NS(=O)(=O)c2ccc(OC)cc2)c1`?
JMJD2E inh: 1%; Tau fluor cs: 20%; Tau FP inhib: -4%

How did Cc1cccc(/C=C2\CS/C(=C\c3cccc(C)c3)C2=O)c1 do in these assays?
HPGD block: -8%; ALDH1A1 block: -1%; JMJD2E inh: 2%; Tau fluor cs: -19%; Tau ThT inhib: 3.5µM*; Tau FP inhib: -3%

What do the screens show for `O=C(Nc1sc2c(c1C(=O)Nc1ccccc1)CCC2)c1ccc(Br)cc1`?
Tau fluor cs: -20%; Tau ThT inhib: inconclusive; Tau FP inhib: -4%

Results for CCN(CC)c1ccc(N=Nc2nn(C)c(C)c2[N+](=O)[O-])cc1 ?
HPGD block: -7%; ALDH1A1 block: -12%; JMJD2E inh: 0%; Tau fluor cs: inconclusive; Tau ThT inhib: 16µM*; Tau FP inhib: 10%

Results for CCCCN(C(=O)NC(=O)C1=C(N2CCOCC2)/C(=C/c2ccccc2)CC1)S(C)(=O)=O ?
HPGD block: inconclusive; ALDH1A1 block: inconclusive; JMJD2E inh: inconclusive; Tau fluor cs: 3%; Tau ThT inhib: -16%; Tau FP inhib: 2%

What do the screens show for `COC(=O)c1ccc(CSc2ncnc3c2nnn3-c2ccc(F)cc2)o1`?
HPGD block: 7.1µM*; ALDH1A1 block: -13%; JMJD2E inh: -1%; Tau fluor cs: -21%; Tau ThT inhib: inconclusive; Tau FP inhib: inconclusive

What do the screens show for `Cc1ccc(-n2ncc(C(=O)NCc3ccccn3)c2C2CCN(C(=O)OC(C)(C)C)CC2)cc1C`?
Tau fluor cs: 0%; Tau ThT inhib: -4%; Tau FP inhib: -4%

What do the screens show for `Cc1cccc2cc(CN(CCCN3CCOCC3)Cc3nnnn3C(C)(C)C)c(=O)[nH]c12`?
HPGD block: -5%; ALDH1A1 block: 25µM*; JMJD2E inh: -9%; Tau fluor cs: -6%; Tau ThT inhib: -10%; Tau FP inhib: -4%

How did Cc1ccc(S(=O)(=O)NN2C(=O)/C(=C/c3ccccn3)SC2=S)cc1 do in these assays?
HPGD block: -24%; ALDH1A1 block: inconclusive; JMJD2E inh: -1%; Tau fluor cs: -2%; Tau ThT inhib: inconclusive; Tau FP inhib: 3%

What do the screens show for `Cc1cc(C)cc(NC(=O)/C=C/c2ccc([N+](=O)[O-])s2)c1`?
HPGD block: 0%; ALDH1A1 block: -1%; JMJD2E inh: 6%; Tau fluor cs: -17%; Tau ThT inhib: inconclusive; Tau FP inhib: -8%

What do the screens show for `COC(=O)c1ccc(C(/C=C/[C@@H](C)C(=O)N[C@H](C)CO)NC(=O)OCc2ccccc2)cc1` (stereo not given in full)?
HPGD block: -6%; ALDH1A1 block: -7%; JMJD2E inh: 3%; Tau fluor cs: -6%; Tau ThT inhib: -5%; Tau FP inhib: 3%

How did NNC(=O)C1CC1c1ccccc1 (stereo not given) do in these assays?
ALDH1A1 block: 4µM*; JMJD2E inh: -4%; Tau fluor cs: 0%; Tau ThT inhib: 1%; Tau FP inhib: 3%

What do the screens show for `O=C(NCc1ccco1)c1c(F)cccc1Cl`?
HPGD block: 14µM*; ALDH1A1 block: -9%; JMJD2E inh: 3%; Tau fluor cs: 9%; Tau ThT inhib: 7%; Tau FP inhib: 1%

Results for COc1ccc(OC)c(NC(=O)CC2SC(=NCc3ccccc3)NC2=O)c1 (stereo not given) ?
ALDH1A1 block: 40µM*; JMJD2E inh: -2%; Tau fluor cs: -4%; Tau ThT inhib: 3%; Tau FP inhib: -8%

Results for COCC(=O)NC1CCN(CC(=O)Nc2ccc(OC)cc2[N+](=O)[O-])CC1 ?
HPGD block: -11%; ALDH1A1 block: 13µM*; JMJD2E inh: 0%; Tau fluor cs: -3%; Tau ThT inhib: -4%; Tau FP inhib: -3%

What do the screens show for `O=C(Nc1ccc(NC(=O)c2ccco2)nc1)c1ccco1`?
ALDH1A1 block: 9%; JMJD2E inh: -5%; Tau fluor cs: -13%; Tau ThT inhib: -9%; Tau FP inhib: -5%

What do the screens show for `COc1cc(/C=N/NC(=O)[C@H](Cc2c[nH]c3ccccc23)NC(=O)OCC(C)C)cc([N+](=O)[O-])c1O`?
HPGD block: -11%; ALDH1A1 block: inconclusive; JMJD2E inh: inconclusive; Tau fluor cs: inconclusive; Tau ThT inhib: 14µM*; Tau FP inhib: inconclusive

What do the screens show for `CCCCNc1c([N+](=O)[O-])cc(C(=O)O)cc1[N+](=O)[O-]`?
HPGD block: -18%; ALDH1A1 block: -1%; JMJD2E inh: 0%; Tau fluor cs: -6%; Tau ThT inhib: inconclusive; Tau FP inhib: 4%

What do the screens show for `c1ccc(COc2ccc(OCCOCCn3cncn3)cc2)cc1`?
HPGD block: -5%; ALDH1A1 block: 3%; JMJD2E inh: -3%; Tau fluor cs: -6%; Tau ThT inhib: -12%; Tau FP inhib: -4%

How did O=S(=O)(c1ccc(NC(=S)N/N=C/c2ccc(O)c(O)c2)cc1)N1CCOCC1 do in these assays?
JMJD2E inh: 13µM*; Tau fluor cs: inconclusive; Tau ThT inhib: inconclusive; Tau FP inhib: 2%

Results for CCOc1cc(-c2cc(-c3ccc(N)cc3)nc(N)c2C#N)ccc1O ?
HPGD block: inconclusive; ALDH1A1 block: inconclusive; JMJD2E inh: inconclusive; Tau fluor cs: 14µM*[quencher]; Tau ThT inhib: inconclusive; Tau FP inhib: inconclusive
